Screening data (PubChem BioAssay)
Only some compounds are listed: those with a hit (about 21% of all), similar ones and a draw of the others.
Pf growth 48h: P. falciparum growth inhibition at 48 hours (one generation) | AID 504832 | P. falciparum luciferase growth in erythrocytes, 48 h | Potency, µM (series often up to 28.7 µM), inactives show at the top dose activity change, negative = inhibition, hits mostly inhibitors | 310,000 compounds, 5.9% hits; note: potency is the fitted concentration of half-maximal effect; % is set by controls: 0 for no effect and ±100 for the full control effect
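Read-out is firefly luciferase luminescence from an integrated reporter in P. falciparum, so falling signal marks reduced parasite growth. Infected erythrocytes were at 2% hematocrit and 0.1% parasitemia (final) in Albumax-supplemented RPMI 1640.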
HCV inh: inhibitors of hepatitis C virus infection; Huh7.5.1 HCVcc-Cre infection, luciferase reporter, 44 h; Potency, µM (series often up to 41.8 µM), for inactives: top-dose activity change, negative = inhibition, usual class: inhibitors; 340,000 compounds, 3.4% hits; AID 651820; note: potency is the fitted concentration of half-maximal effect; % is set by controls: 0 for no effect and ±100 for the full control effect
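Whole-lifecycle infectious HCVcc-Cre system; cells 1,000/well, compound then virus (~0.5 moi) added 4 h after plating, 44 h culture. Luciferase read 15 sec following 15 min substrate incubation, room temp.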
Cycloheximide cs: counter-screen hit for Shiga toxin inhibitors, cycloheximide. max response, %. cell reporter, cycloheximide protein synthesis inhibition counterscreen. 300,000 compounds, 12% hits. AID 2314; in the data active = max response mostly above about 13%, no sharp cut-off; inactive = mostly below about 14%; note: read at 38.3 µM for the half of the compounds with a filed dose; 0% is about no effect
AMA1-RON2 inh: disrupts binding of P. falciparum AMA1 to RON2; Potency, µM (titrated, usually from 58.2 µM), for inactives: at the top dose activity change, negative = inhibition, most hits filed as inhibitors; AID 720542; AlphaScreen AMA1-biotinylated RON2 peptide binding; 360,000 compounds, 0.2% hits;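 note: potency is the fitted concentration of half-maximal effect; 0% = vehicle wells and -100% = peptide control; nearly all actives have a fitted effect of over 45% in size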
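AMA1 (3D7) with his tag at 25 nM final met compounds first, then biotinylated RON2 peptide at 25 nM; detection used donor plus acceptor beads, 10 µg/mL apiece, read by AlphaScreen after 30 min at room temperature.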
Shiga inhibitor: Shiga toxin inhibition; Vero cells, Shiga toxin protein synthesis inhibition reporter; inhibition, % at 38.7 µM; 290,000 compounds, 9.2% hits; AID 2315; in the data active = inhibition mostly above about 28%, no sharp cut-off; inactive = mostly below about 43%; note: 0% is about no effect
Pf growth 96h: P. falciparum growth inhibition at 96 hour, primary screen for plastid delayed-death inhibitors; P. falciparum luciferase reporter growth, 96 h; Potency, µM (series often up to 28.7 µM), for inactives: top-dose activity change, negative = inhibition, most hits filed as inhibitors; 320,000 compounds, 6.9% hits; AID 504834; note: potency is the fitted concentration of half-maximal effect; % is set by controls: 0 for no effect and ±100 for the full control effect
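Infected RBCs, 2% Hct / 0.05% parasitemia final; luciferase-reporter P. falciparum; cpd 96 h, 37 C, 5% CO2; luciferase detection reagent; luminescence.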
Active calls of the source: *; i = inactive; ? = inconclusive; . = not tested or not shown; + = active, no number; [ ] = remark or other dose. Unless noted, calls come from the whole dose curve; as a rule, active = well fitted curve in the direction sought with a large enough effect; inconclusive = small, poorly fitted or top-dose-only effect, or another doubt; inactive = no such curve, though single readings can be large; an effect the other way counts as inactive or inconclusive.

SMILES	Pf growth 48h	HCV inh	Cycloheximide cs	AMA1-RON2 inh	Shiga inhibitor	Pf growth 96h
Cc1ccc2nc(-c3ccc(Cl)cc3)c(Cc3ccccn3)n2c1	.	.	.	7.2%	.	.
O=C(NC1CCCCC1)N1CCCC(CNS(=O)(=O)Cc2ccccc2)C1 (stereo not given)	12.5%	-3.8%	-1.3	7.1%	-21.1	?
Nc1ccc2nc3c(c(Cl)c2c1)CCCC3	23.1%	-10.7%	29.4*	4.3%	27.8	12.1%
C/C(=N\NC(=O)c1ccco1)c1ccc(-c2ccccc2)cc1	?	-12.5%	23.4*	8.0%	107.9*	?
O=C(C=Cc1ccccn1)c1ccccc1	.	?	.	2.1%	.	.
CC(CCc1ccccc1)N1CCN(Cc2ccccc2)CC1 (stereo not given)	26.2%	3.4%	-5.7	-4.5%[11.6 µM]	-2.7	11.7µM*
CCC(=O)N1CCc2cc(S(=O)(=O)NCCC(=O)NCc3ccccc3Cl)ccc21	1.6%	-5.6%	-3.0	44.3%	-1.3	8.28µM*
Oc1cc2ccccc2cc1-c1n[nH]c(=S)o1	8.4%	16.8%	0.3	49.6%	-17.4	?
CC(C)c1cc(C(=O)NCCc2ccccc2)no1	i	-1.1%	46.9*	20.6%	72.1*	0.0%
Cc1ccc(N2C(=O)NC(=O)/C(=C\C=C\c3ccco3)C2=O)cc1C	10.9%	?	17.8*	-26.3%	12.3	9.0%
CCOc1ccc(C2CC(c3cccc(OC)c3OC)n3nnnc3N2)cc1Cl (stereo not given)	11.7µM*	11.2µM*	-3.0	1.2%	-12.3	5.5%
Cc1sc(NC(=O)c2ccco2)c(C(c2cccnc2)N2CCN(C)CC2)c1C (stereo not given)	?	?	-0.9	-13.1%	-10.4	?
Cc1cc(C)c2c(CN3CCN(C/C=C/c4ccccc4)CC3)cc(=O)oc2c1	9.28µM*	?	-3.3	-25.2%	-18.5	7.38µM*
O=C(CNC(=O)c1ccco1)Nc1ccc(OC(F)F)cc1	1.5%[0.00184 µM]	26.9%	-7.2	38.1%	-7.9	3.8%
COCCNC(=O)c1cc2ncc(Br)cn2n1	.	21.2%	6.8	-7.0%	18.1	31.2%
Cc1ccc(C)c(/C(O)=C2\C(=O)C(=O)N(CCCN3CCOCC3)C2c2cccnc2)c1 (stereo not given)	14.8%	5.9%	-2.1	-8.5%	-10.1	1.85µM*
Cc1[nH]n(-c2ccc(Br)cc2)c(=O)c1/C=N/NC(=O)c1ccccc1	?	?	28.3*	110.3%	91.6*	?
COc1ccc(NC(=O)c2sc(NC(=O)COc3ccccc3)nc2C)cc1	3.5%	-19.7%	7.9	-2.1%	1.5	133.9%
COc1ccc(-n2c(Cn3c(=O)sc4ccccc43)nnc2SC)cc1	2.7%	8.3%	-2.2	-11.1%	-1.3	1.85µM*
CCc1noc(C)c1C(=O)Nc1ccc(C)c(S(=O)(=O)N2CCCCCC2)c1	10.4µM*	12.6µM*	.	-1.1%	.	?
CN1[C@@H](Cc2ccccc2)COc2cc(N3CCSCC3)ccc2S1(=O)=O	.	.	.	-5.0%	.	.
CCOC(=O)[C@]12CCC=C1N(Cc1cccc3ccccc13)C(=O)[C@H](CC(=O)N1CCSCC1)C2	.	.	.	-10.5%	.	.
CCCC(=O)NCC(c1cccs1)S(=O)(=O)c1ccc(Cl)cc1 (stereo not given)	-21.4%	7.0%	5.9	11.7%	6.8	2.62µM*
CC/C(C)=N\N=C\c1c(O)n(CC)c2cc(C3=NNC(=O)CC3)ccc12	?	-11.8%	-1.3	-4.9%	-2.5	10.4µM*
N#Cc1ccc2c(c1)C[C@]1(CCCCN3C(=O)c4ccccc4C3=O)Oc3cc(-c4ccccc4)oc(=O)c3[C@H]2O1	?	.	-1.3	.	i	?
SMILES	Pf growth 48h	HCV inh	Cycloheximide cs	AMA1-RON2 inh	Shiga inhibitor	Pf growth 96h
CC(C)(C)c1ccccc1OCCCCCNCCO	4.15µM*	7.94µM*	-1.1	-9.7%	-3.7	-29.2%
C/C(=N\N(c1ccccc1)c1ccccc1)c1ccco1	?	-3.0%	5.2	-25.2%	-1.4	-11.1%
COc1ccc2cc(C3OCCO3)c(Cl)nc2c1	183.8%	32.1%	60.1*	6.8%	128.1*	18.4%
Cc1cc(F)ccc1NCC(=O)Nc1ccccc1Br	?	13.2%	25.9*	-7.3%	116.2*	?
COc1ccc(OC)c(NC(=O)c2ccc(CN(c3cc(Cl)ccc3C)S(=O)(=O)c3ccccc3)cc2)c1	1.47µM*	-16.5%	-1.5	-0.4%	-1.3	?
Cc1c[nH]c2cccc(OCC(CNC(C)(C)C)OC(=O)c3ccccc3)c12 (stereo not given)	?	3.4%	-4.3	-20.4%	-2.5	?
CC1CCCN(c2ccc3nncn3n2)C1 (stereo not given)	.	2.5%	-4.5	10.4%	-7.6	12.2%
CC(C)n1nc(C(=O)Nc2cccc(S(=O)(=O)N3CCCCC3)c2)c2ccccc2c1=O	?	?	.	-5.1%	.	?
CCN(CC)CCN(C(=O)c1ccc2c(c1)CCCC2)c1nc2ccc(F)cc2s1	?	?	16.3	-16.2%	42.1	?
CC(=O)Nc1nonc1-c1nc2ccccc2n1Cc1nnc(C)o1	3.0%	4.6%	-2.3	-0.9%	2.2	-11.1%
CCCSc1nnc2nc(C)cc(C)n12	.	5.6%	-1.6	3.8%	-9.8	?
CCCNC(=O)CCCN1C(=O)c2ccccc2Sc2ncccc21	-8.2%	-7.3%	3.7	15.4%	-4.2	?
COc1cc(OC)c(C2=NOC(C(=O)Nc3ccc4c(c3)OCO4)C2)cc1Cl (stereo not given)	-3.0%[5.75 µM]	?	1.2	-1.0%	9.1	?
Nn1c(-c2ccccc2Cl)nnc1-c1ccccc1Cl	71.8%	-19.2%	31.8*	-8.5%	+	49.0%
CC(C)Oc1ccc(CN2CCC2(C)C(=O)Nc2cccc3cccnc23)cc1 (stereo not given)	.	.	.	79.5%	.	.
CCOc1ccccc1N(CC(=O)Nc1cc(OC)ccc1OC)S(=O)(=O)c1ccccc1	?	?	1.3	-13.3%	15.1	48.2%
O=C(c1cc(COc2ccc(F)cc2F)on1)N1CCN(C(=O)c2ccco2)CC1	2.7%	-22.6%	8.3	6.7%	-5.2	-21.7%
O=C(NC1CCN(S(=O)(=O)c2ccccc2)CC1)c1ccccc1	9.6%	-3.9%	10.9	1.1%	-11.3	14.7µM*
CN1C(=O)/C(=C/C=C/c2ccco2)C(=O)NC1=S	1.1%	6.5%	-0.8	?	-14.8	31.7%
CCOC(=O)NC1(C(F)(F)F)NC(=O)N(c2ccc(F)cc2)C1=O (stereo not given)	0.6%	3.7%	-4.1	7.4%	-8.0	4.65µM*
Cc1ccc(OCC(=O)NN=C2c3ccccc3-c3ccccc32)cc1	5.5%	14.1µM*	-3.0	6.6%	-12.0	-24.6%
COc1ccccc1-c1ccc(SCc2ccccc2F)nn1	85.8%	-26.0%	28.7*	27.5%	66.0*	114.9%
CN(c1cccc(NC(=O)CN(c2ccc(F)cc2)S(C)(=O)=O)c1)S(C)(=O)=O	?	26.1%	-1.1	2.3%	8.0	-10.2%
CCc1ccc(N(C(=O)c2snc(C(N)=O)c2N)C(C(=O)NC2CCCC2)c2ccco2)cc1 (stereo not given)	?	?	-2.3	1.8%	-6.7	5.5%
COc1ccc(C(=O)N/N=C\c2ccoc2)cc1	6.2%	24.2%	23.8	136.1%	28.1	4.65µM*
